{"source": "the supplement of paper PMC12669032", "note": "Unmarked numbers belong to inactive results.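 Rule for the calls: active = AUC reduced over 20% with Padj below 0.05 in at least 2 of 3 replicates; inactive = otherwise.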"}
{"test_system": "Bacteroides clarus", "test": "growth AUC relative to DMSO control (median of replicates) (fraction); higher = more growth (less inhibition), active = hit call of the paper", "conditions": "20 µM; 24 h", "in_short": "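Gut bacterial monocultures in mGAM were treated with 20 µM compound (1% DMSO) and grown anaerobically at 37 °C in round-bottom 96-well plates from OD600 0.05. OD600 was read hourly for 24 h, with the minimum OD set to 0. Area under the growth curve was normalised to the plate median of solvent-only wells, or to row and column medians on the industrial chemical plate. Each value is the median of three biological replicates, each grown on a separate day.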"}
{"smiles": "S=C([S-])NCCNC(=S)[S-].[Mn+2]", "growth AUC": 1.13}
{"smiles": "COc1ccc(Cl)c(Cl)c1Cl", "growth AUC": 1.01}
{"smiles": "CCCCOC(=O)C(C)Oc1ccc(Oc2ccc(C(F)(F)F)cn2)cc1", "note": "(centres undefined)", "growth AUC": 0.977}
{"smiles": "CCCCOCN(C(=O)CS(=O)(=O)[O-])c1c(CC)cccc1CC.[Na+]", "growth AUC": 0.997}
{"smiles": "CC(C)OC(=O)N[C@H](C(=O)N[C@H](C)c1nc2ccc(F)cc2s1)C(C)C", "growth AUC": 0.997}
{"smiles": "Oc1c(Cl)cc(Cl)c(Cl)c1Cc1c(O)c(Cl)cc(Cl)c1Cl", "growth AUC": "0.0212 (active)"}
{"smiles": "COc1ccc(Oc2ccc(NC(=O)N(C)C)cc2)cc1", "growth AUC": 0.958}
{"smiles": "CCCCOCCOC(=O)COc1nc(Cl)c(Cl)cc1Cl", "growth AUC": 0.956}
{"smiles": "CCSC(=O)N(CC(C)C)CC(C)C", "growth AUC": 1}
{"smiles": "C#CC(C)N(C)C(=O)Nc1ccc(Cl)cc1", "note": "(centres undefined)", "growth AUC": 0.985}
{"smiles": "O=S(=O)(Oc1ccc(Cl)cc1)c1ccccc1", "growth AUC": 0.967}
{"smiles": "CC(C)c1nn(C(=O)NC(C)(C)C)c(=O)n1N", "growth AUC": 0.976}
{"smiles": "COC(=O)c1ccc(I)cc1S(=O)(=O)[N-]C(=O)Nc1nc(C)nc(OC)n1.[Na+]", "growth AUC": 0.992}
{"smiles": "C=O", "growth AUC": 0.982}
{"smiles": "O=C1NCC[n+]2ccccc21.[Br-]", "growth AUC": 1.01}
{"smiles": "CCCCOCCOCCOCc1cc2c(cc1CCC)OCO2", "growth AUC": 0.983}
{"smiles": "Cc1ccc(C)c(O)c1", "growth AUC": 0.98}
{"smiles": "CCNc1nc(N)[nH]c(=O)n1", "growth AUC": 0.998}
{"smiles": "O.O=C(Nc1ccc(Cl)c(Cl)c1)Nc1cc(Cl)ccc1Oc1ccc(Cl)cc1S(=O)(=O)[O-].[Na+]", "growth AUC": "0.22 (active)"}
{"smiles": "O=c1cc(Cl)[nH]nc1-c1ccccc1", "growth AUC": 0.967}
{"smiles": "CCNC(=O)[C@@H](C)OC(=O)Nc1ccccc1", "growth AUC": 1.02}
{"smiles": "Cc1c(C(=O)c2c[nH]n(C)c2=O)ccc(S(C)(=O)=O)c1C1=NOCC1", "growth AUC": 0.983}
{"smiles": "NC(=S)Nc1cccc2ccccc12", "growth AUC": 0.991}
{"smiles": "c1cc2ccc3ccc4ccc5cccc6c(c1)c2c3c4c56", "growth AUC": 1}
{"smiles": "CCc1cccc(CC)c1N(COC)C(=O)CS(=O)(=O)[O-].[Na+]", "growth AUC": 1.01}
{"smiles": "CN(C)c1ccc(N=NS(=O)(=O)[O-])cc1.[Na+]", "growth AUC": 1.01}
{"smiles": "CCc1cc(C(=O)O)cc(CC)c1C1C(=O)N2CCOCCN2C1=O", "growth AUC": 1.03}
{"smiles": "FC(F)(F)C(=NOCC1OCCO1)c1ccc(Cl)cc1", "growth AUC": 1.05}
{"smiles": "Cc1nn(C)c(OCC(=O)c2ccccc2)c1C(=O)c1ccc(Cl)cc1Cl", "growth AUC": 0.978}
{"smiles": "C=CCO/N=C(\\CCC)C1=C([O-])CC(C)(C)C(C(=O)OC)C1=O.[Na+]", "note": "(centres undefined)", "growth AUC": 1.03}
{"smiles": "COC(=O)C(C)Oc1ccc(Cl)cc1Cl", "note": "(centres undefined)", "growth AUC": 1}
{"smiles": "COc1cc(OC)nc(NC(=O)NS(=O)(=O)Nc2ccccc2C(=O)C2CC2)n1", "growth AUC": 0.943}
{"smiles": "O=C(Nc1ccc(O)cc1-c1ccc(Cl)cc1)c1cccnc1Cl", "growth AUC": 0.976}
{"smiles": "S=C([S-])NCCNC(=S)[S-].[Zn+2]", "growth AUC": 0.989}
{"smiles": "COC(=O)COc1ccc(Cl)cc1C", "growth AUC": 0.986}
{"smiles": "ClC=C(c1ccc(Cl)cc1)c1ccc(Cl)cc1", "growth AUC": 0.959}
{"smiles": "CCCOc1nc2ccc(I)cc2c(=O)n1CCC", "growth AUC": 0.896}
{"smiles": "C#CCN(C)c1c(C#N)cnn1-c1nn2c(c1Cl)CCCC2", "growth AUC": 0.931}
{"smiles": "COC(=O)c1ccccc1S(=O)(=O)NC(=O)Nc1nc(OC(F)F)cc(OC(F)F)n1", "growth AUC": 0.971}
